# From publication PMC8384837, “Expanding the binding specificity for RNA recognition by a PUF domain”
# Assays:
# Test in all cases: yeast three-hybrid, YBZ-1, SC-Leu-His + 0.5 mM 3-AT, 4 days
# Conditions in all cases: tags: N-Gal4 AD-HA kept; label: inside an RPR1-promoter hybrid RNA with tandem MS2 sites; ssRNA
# PUM1 PUF domain R1-RYQ = PUM1 PUF domain R1-RYQ (Homo sapiens, UniProt Q14671 828-1176, S863R;R864Y)
# Summary of the method: (§1)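 Repeat regions from input (SC-Leu) and selection (SC-Leu-His + 0.5 mM 3-AT) plates were PCR-amplified and Illumina-sequenced after four days of growth. The cells were strain YBZ-1 with a LexA–MS2 coat fusion and a HIS3 reporter, co-expressing Pumilio-1 PUF domain libraries and matching RNA elements from a centromeric plasmid. The interaction score is the log change in variant frequency from input to selection, taken in log2 with a pseudocount of 1 for absent variants.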
# PUM1 PUF domain R1-KPL = PUM1 PUF domain R1-KPL (Homo sapiens, UniProt Q14671 828-1176, S863K;R864P;Q867L)
# Summary of the method: as §1
# PUM1 PUF domain R1-RPC = PUM1 PUF domain R1-RPC (Homo sapiens, UniProt Q14671 828-1176, S863R;R864P;Q867C)
# Summary of the method: as §1
# PUM1 PUF domain R4-WHG = PUM1 PUF domain R4-WHG (Homo sapiens, UniProt Q14671 828-1176, N971W;Q975G)
# Summary of the method: as §1
# PUM1 PUF domain R4-DWG = PUM1 PUF domain R4-DWG (Homo sapiens, UniProt Q14671 828-1176, N971D;H972W;Q975G)
# Summary of the method: as §1
# PUM1 PUF domain R4-HWP = PUM1 PUF domain R4-HWP (Homo sapiens, UniProt Q14671 828-1176, N971H;H972W;Q975P)
# Summary of the method: as §1
# PUM1 PUF domain R4-GPT = PUM1 PUF domain R4-GPT (Homo sapiens, UniProt Q14671 828-1176, N971G;H972P;Q975T)
# Summary of the method: as §1
# PUM1 PUF domain R7-VVK = PUM1 PUF domain R7-VVK (Homo sapiens, UniProt Q14671 828-1176, S1079V;N1080V;E1083K)
# Summary of the method: as §1
# PUM1 PUF domain R1-SKR = PUM1 PUF domain R1-SKR (Homo sapiens, UniProt Q14671 828-1176, R864K;Q867R)
# Summary of the method: as §1
# PUM1 PUF domain R5-LNA = PUM1 PUF domain R5-LNA (Homo sapiens, UniProt Q14671 828-1176, C1007L;R1008N;Q1011A)
# Summary of the method: as §1
# PUM1 PUF domain R5-GRV = PUM1 PUF domain R5-GRV (Homo sapiens, UniProt Q14671 828-1176, C1007G;Q1011V)
# Summary of the method: as §1
# PUM1 PUF domain R5-HLE = PUM1 PUF domain R5-HLE (Homo sapiens, UniProt Q14671 828-1176, C1007H;R1008L;Q1011E)
# Summary of the method: as §1
sequence,measurement,setting,value
GGCUAGAACUAGUGGAUCCCCCGGCGCCCGGCGGCUCGAGCCCGGGUAAGUGUAAAUUGUCUGCAUGCCGCCGGGCGCCAUGCCUGCAGGUCGACUCUAGAAAACAUG,binding signal,PUM1 PUF domain R1-RYQ,4.14 log2 enrichment (interaction score)
same,binding signal,PUM1 PUF domain R1-KPL,3.37 log2 enrichment (interaction score)
same,binding signal,PUM1 PUF domain R1-RPC,1.56 log2 enrichment (interaction score)
GGCUAGAACUAGUGGAUCCCCCGGCGCCCGGCGGCUCGAGCCCGGGUAAGUGUAUAUAGUCUGCAUGCCGCCGGGCGCCAUGCCUGCAGGUCGACUCUAGAAAACAUG,binding signal,PUM1 PUF domain R4-WHG,3.79 log2 enrichment (interaction score)
same,binding signal,PUM1 PUF domain R4-DWG,4.56 log2 enrichment (interaction score)
same,binding signal,PUM1 PUF domain R4-HWP,4.4 log2 enrichment (interaction score)
same,binding signal,PUM1 PUF domain R4-GPT,2.14 log2 enrichment (interaction score)
GGCUAGAACUAGUGGAUCCCCCGGCGCCCGGCGGCUCGAGCCCGGGUAAGUUUAAAUAGUCUGCAUGCCGCCGGGCGCCAUGCCUGCAGGUCGACUCUAGAAAACAUG,binding signal,PUM1 PUF domain R7-VVK,3.27 log2 enrichment (interaction score)
GGCUAGAACUAGUGGAUCCCCCGGCGCCCGGCGGCUCGAGCCCGGGUAAGUGUAAAUCGUCUGCAUGCCGCCGGGCGCCAUGCCUGCAGGUCGACUCUAGAAAACAUG,binding signal,PUM1 PUF domain R1-SKR,3.09 log2 enrichment (interaction score)
same,binding signal,PUM1 PUF domain R1-RYQ,5.27 log2 enrichment (interaction score)
same,binding signal,PUM1 PUF domain R1-KPL,2.58 log2 enrichment (interaction score)
same,binding signal,PUM1 PUF domain R1-RPC,2.57 log2 enrichment (interaction score)
GGCUAGAACUAGUGGAUCCCCCGGCGCCCGGCGGCUCGAGCCCGGGUAAGUGUUAAUAGUCUGCAUGCCGCCGGGCGCCAUGCCUGCAGGUCGACUCUAGAAAACAUG,binding signal,PUM1 PUF domain R5-LNA,4.02 log2 enrichment (interaction score)
same,binding signal,PUM1 PUF domain R5-GRV,3.07 log2 enrichment (interaction score)
same,binding signal,PUM1 PUF domain R5-HLE,2.54 log2 enrichment (interaction score)
